# Measurements: PubChem BioAssay (EPA / NIEHS)
# Where a structure was tested more than once in an assay, its records may differ in their call. The source made the active and inactive calls. The calls were made as follows: active = hit-call score of the fitted dose curve at least 0.9, where 1 is the maximum; inactive = score below 0.9.
# Experiment: ATG_FoxO_CIS: Attagene CIS-FACTORIAL HepG2 Assay for human Forkhead box O (FoxO) (AID 2282943)
# Conditions: HepG2 Attagene cis-reporter, FoxO element, mRNA; actives raise or lower the signal
# Description: ATG_CIS is a cell-based, multiplexed-readout assay that uses HepG2, a human liver cell line, with measurements taken at 24 hours after chemical dosing in a 24-well plate.ATG_FoxO_CIS is one of 52 assay component(s) measured or calculated from the ATG_CIS assay. It is designed to make measurements of mRNA induction, a form of inducible reporter, as detected with fluorescence intensity signals by Reverse transcription polymerase chain reaction (RT-PCR) and Capillary electrophoresis technology.Data from the assay component ATG_FoxO_CIS was analyzed into 1 assay endpoint. This assay endpoint, ATG_FoxO_CIS, was analyzed with bidirectional fitting relative to DMSO as the negative control and baseline of activity. Using a type of inducible reporter, measures of mRNA for gain or loss-of-signal activity can be used to understand the reporter gene at the transcription factor-level as they relate to the gene FOXO1 and FOXO3. Furthermore, this assay endpoint can be referred to as a primary readout, because this assay has produced multiple assay endpoints where this one serves a reporter gene function. To generalize the intended target to other relatable targets, this assay endpoint is annotated to the dna binding intended target family, where the subfamily is forkhead box protein.
# Human liver HepG2 cells are transiently transfected with multiple reporter transcription units (MRTUs) in 6-well plates using FuGene 6 reagent (Roche; 3 ml FuGene/1 mg DNA). The MRTU constructs are regulated by a cis-regulating element (promoter). […] A major difference between the CIS and TRANS system is that in CIS activities of endogenous TFs are measured, whereas the TRANS assay evaluates changes in activities of exogenous, chimeric NR-Gal4 proteins. […] At the end of 24 hour incubation, total RNA was isolated using TriZol reagent (Invitrogen). The isolated RNA is then reverse-transcribed using oligo(dT) primer and Mo-MLV reverse transcriptase (Invitrogen) with DNAse I (Ambion) treatment for 30 min. The one-tenth of the produced cDNA was amplified by PCR using Taq DNA polymerase (Invitrogen) and two reporter sequence-specific primers. The PCR products were fluorescently labeled by primer extension with 6-arboxyfluorescein (6-FAM) 5'-labeled reporter sequence-specific primer (2 min at 95 C, 20 s at 68 C and 10 min at 72 C) and these products were digested with 5U of HpaI (New England Biolabs) for 2h at 37 C. The fragments were purified using Qiaquick PCR columns (Qiagen), analyzed on an ABI 3130xL genetic analyzer (Applied Biosystems) with peak positions identified by using a set of X-rhodamine (ROX)-labeled MapMarker1000 molecular weight standards (BioVentures). The raw capillary electrophoresis data was processed using Attagraph software (Attagene).
SMILES,outcome,AC50
CCCOC(=O)c1cc(O)c(O)c(O)c1,inactive,–
NC(=O)c1nc(-c2cccc(-c3cc(F)ccc3OCC(F)(F)C(F)(F)F)c2)n[nH]1,inactive,–
CC1=CC(=O)/C(=C(/C)O)C(=O)O1,inactive,–
c1ccc2ccccc2c1,inactive,–
c1ccc(C[n+]2cccc3ccccc32)cc1,inactive,–
CCCCCCCCOc1ccc(C(=O)c2ccccc2)c(O)c1,inactive,–
CN1C(=O)CC[C@H]1c1cccnc1,inactive,–
CCCCCCCCCC(=O)O,inactive,–
Cc1cn([C@H]2C[C@H](N=[N+]=[N-])[C@@H](CO)O2)c(=O)[nH]c1=O,inactive,–
CC(C)(c1cc(Br)c(O)c(Br)c1)c1cc(Br)c(O)c(Br)c1,inactive,58 µM (active)
C[C@]12CC[C@@H]3c4ccc(O)cc4CC[C@H]3[C@@H]1CC[C@H]2O,inactive,–
O=C(O)Cn1c(=O)n(Cc2ccc(Br)cc2F)c(=O)c2ccc(Cl)cc21,inactive,–
O=c1[nH]sc2ccccc12,inactive,–
CC(O)CC(C)(C)O (stereo not given),inactive,0.0124 µM (active)
O=C(Nc1ccc(Cl)cc1)Nc1ccc(Cl)c(Cl)c1,inactive,–
c1ccc2n[nH]nc2c1,inactive,–
CN1C(=O)N(c2ccccc2Br)Cc2cnc(Nc3ccc4c(c3)OCC(CO)O4)nc21 (stereo not given),inactive,–
Cc1cccc2ccccc12,inactive,–
OC12N=C(c3ccccc3)SC1Cc1cc(Cl)ccc12 (stereo not given),inactive,–

SMILES,outcome,AC50
CCCCCCCCN(C)CCCCCCCC,inactive,–
OCCO,inactive,–
CCCC(=O)OCCC(C)C,inactive,–
Clc1ccccc1C(c1ccccc1)(c1ccccc1)n1ccnc1,inactive,–
CCN(Cc1cccnc1)C(=O)c1cccc(Cl)c1[C@]1(C)C(=O)N(Cc2ccc(OC)cc2OC)c2ccc(Cl)cc21,inactive,–
O=CCCCC=O,inactive,–
CN(C)C(=O)C1(N2CCCCC2)CCN(CC[C@@]2(c3ccc(Cl)c(Cl)c3)CN(C(=O)c3ccccc3)CCO2)CC1,inactive,–
CCO[Si](CCCNC(N)=O)(OCC)OCC,inactive,–
CC[C@H](NC(=O)c1cc(F)ccc1NS(=O)(=O)c1cccc2cccnc12)c1ccccc1,inactive,–
Cc1occc1C(=O)Nc1ccc(C(=O)N2CCC(F)(F)/C(=C\C(=O)N3CCC(N4CCCCC4)CC3)c3ccccc32)cc1,inactive,–
CCCCCCCCOC(=O)c1cc(O)c(O)c(O)c1,inactive,–
CC(C)(O)c1ccc(CNC(=O)c2cccnc2Oc2ccc3nonc3c2)cc1,inactive,–
CCN(Cc1cccc(S(=O)(=O)O)c1)c1ccc(C(=C2C=CC(=[N+](CC)Cc3cccc(S(=O)(=O)O)c3)C=C2)c2ccccc2S(=O)(=O)[O-])cc1,inactive,–
O=C(O)c1ccccc1-n1cc(C(=O)O)c(=O)c2cc(Nc3c(F)cc(F)cc3Cl)c(Cl)cc21,inactive,–
Cc1c2ccccc2c(C)c2c1ccc1ccccc12,inactive,–
Cc1oc2c(NC(=O)c3c(Cl)cccc3Cl)cccc2c1C(C)(C)O,inactive,–
O=C(O)c1ccccc1C(=O)OCc1ccccc1,inactive,–
COc1ccc2cc(S(=O)(=O)N[C@H](CC(=O)N[C@H](Cc3ccc(CN4[C@H](C)CCC[C@@H]4C)cc3)C(=O)N(C)C(C)C)c3ccc4c(c3)OCO4)ccc2c1,inactive,–
CC1(C)NC(=O)N(c2ccc([N+](=O)[O-])c(C(F)(F)F)c2)C1=O,inactive,–
